Experimental data as given in PubChem BioAssay AID602440 (Sanford-Burnham Center for Chemical Genomics, 2012).
In all, about 360,000 compounds went through this assay and about 2,300 (0.64%) were called active. Rule as the data show it: active = inhibition mostly above about 40% (no sharp cut-off); inactive = mostly below about 27%. Many of the other results were omitted from the sample, so actives are more common in it than they were.

target: Sentrin-specific protease 8 (Homo sapiens) (UniProt Q96LD8); experiment: blockers of SENP8 deneddylase activity – biochemical, fluorescence, Nedd8 protein substrate, uHTS, primary screen (AID 602440); settings: recombinant SENP8, Nedd8 substrate fluorescence; at 20 µM; hits give high values
Sequence (Q96LD8 whole entry, looked up): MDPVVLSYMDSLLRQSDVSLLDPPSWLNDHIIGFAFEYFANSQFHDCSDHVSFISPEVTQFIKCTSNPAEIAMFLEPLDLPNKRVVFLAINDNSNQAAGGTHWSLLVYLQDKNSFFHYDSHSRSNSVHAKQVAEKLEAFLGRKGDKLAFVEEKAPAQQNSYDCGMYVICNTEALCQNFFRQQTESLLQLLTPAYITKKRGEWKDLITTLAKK

Which inhibition does the source give for `Cc1nc2ccccc2n1CC(O)c1ccccc1` (configuration not stated) here?
The inhibition was 0.7% (inactive).

Which inhibition does the source give for `O=C(O)CN1C(=O)CC(Cc2ccccc2)C1=O` (configuration not stated) here?
Its inhibition is 3.4% (inactive).

For `O=C(NC(=S)N1CCc2ccccc21)c1ccco1`, which inhibition is on record?
Its inhibition is 11.3% (inactive).

How did the inhibition turn out when `COC(=O)C1=C(C)N(C)C(=S)NC1c1cc(OC)ccc1OC` (configuration not stated) was run?
The inhibition was 10% (inactive).

`CCc1[nH]nc(C(=O)N2CCCC(CO)(Cc3ccc(F)cc3F)C2)c1C` (configuration not stated) was tested. Which inhibition did it give?
Its inhibition is 3.5% (inactive).

How did the inhibition turn out when `CCOc1ccc(NCCC(=O)c2ccc3c(c2)OCO3)cc1` was run?
Its inhibition is 37.1% (active).

With `COc1ccc(NC(=O)N2CCCC(c3nc(-c4ccc(F)cc4)no3)C2)cc1` (configuration not stated) as the compound, how does the inhibition read?
Its inhibition is 9.6% (inactive).

With `CCC(=O)c1ccc(OCC(=O)OCC(=O)N2CCc3ccccc3C2)cc1` as the compound, how does the inhibition read?
Its inhibition is 18.9% (inactive).

How did the inhibition turn out when `CN(CC(=O)Nc1ccc(F)cc1)C(=O)c1ccc(-c2ccc(Cl)cc2)o1` was run?
Its inhibition is -23.1% (inactive).

`Cc1c(CC(=O)N2CCN(C(=O)C3COc4ccccc4O3)CC2)c(=O)oc2c(O)c(O)ccc12` (configuration not stated) was tested. Which inhibition did it give?
Its inhibition is -291% (inactive).

For `O=C1CC(c2ccccc2)=NN1c1ccc([N+](=O)[O-])cc1`, which inhibition is on record?
Its inhibition is 71.2% (active).

With `COc1cccc(-c2nn(-c3ccccc3)cc2/C=C(\C#N)C(=O)NCCCn2ccnc2)c1` as the compound, how does the inhibition read?
The inhibition was -266% (inactive).

How did the inhibition turn out when `Cc1noc(C)c1NC(=O)Nc1ccc2c(c1)C(=O)N([C@H](C)CO)C[C@H](C)[C@@H](CN(C)S(=O)(=O)c1cn(C)cn1)O2` was run?
Its inhibition is -6% (inactive).

`COC(=O)c1ccccc1NC(=O)c1cncc(Br)c1` was tested. Which inhibition did it give?
The inhibition was 3.1% (inactive).

With `O=C1NNC(c2ccccc2)=N/C1=C\c1ccc(Cl)cc1` as the compound, how does the inhibition read?
Its inhibition is 64% (active).

Which inhibition does the source give for `CC(=O)Nc1ccc(NC(=O)COc2ccc(S(=O)(=O)NC(C)c3ccccc3)cc2)cc1` (configuration not stated) here?
The inhibition was 8.8% (inactive).

Which inhibition does the source give for `CC/C(=N/Nc1ccccc1)c1cnnc(SC)n1` here?
The inhibition was 61.2% (active).

`O=C(/C=C/c1ccc([N+](=O)[O-])o1)NNC(=O)c1ccc(F)cc1` was tested. Which inhibition did it give?
The inhibition was 19.8% (inactive).

`O=C(Nc1ccc(C(=O)O)c(O)c1)c1ccccc1` was tested. Which inhibition did it give?
The inhibition was 43.3% (active).

Which inhibition does the source give for `CCOc1ccc(NC(=O)c2cccc3c2C(=O)N(CC2CCCO2)C3)cc1` (configuration not stated) here?
The inhibition was 5.6% (inactive).

How did the inhibition turn out when `Cc1cc(C)nc(N2C(=O)CC(Cc3ccccc3)C2=O)n1` (configuration not stated) was run?
The inhibition was 2.8% (inactive).

For `O=C(COC(=O)c1ccc([N+](=O)[O-])o1)NC12CC3CC(CC(C3)C1)C2`, which inhibition is on record?
Its inhibition is 35.1% (active).

`CC1CCCC(N2CCN(C(=O)c3ccc(F)cc3)CC2)C1` (configuration not stated) was tested. Which inhibition did it give?
The inhibition was 7.2% (inactive).

For `N#Cc1cccc(NC(=O)CN2CCCCCC2)c1`, which inhibition is on record?
Its inhibition is 7.3% (inactive).

For `CC1=NOC(=O)/C1=C\c1ccccc1`, which inhibition is on record?
Its inhibition is 42.9% (active).

Which inhibition does the source give for `CN1CCN(CC(=O)C23CC4CC(CC(C4)C2)C3)CC1` here?
The inhibition was 8% (inactive).

Which inhibition does the source give for `C/C=N/NC(=O)CCCC(=O)N/N=C/C` here?
Its inhibition is 6.6% (inactive).

For `c1ccc(-c2c[nH]c(-c3ccccc3)c2)cc1`, which inhibition is on record?
Its inhibition is -22% (inactive).

How did the inhibition turn out when `NN=C(NN=Cc1ccccc1)c1ccccc1` was run?
The inhibition was 49.4% (active).

How did the inhibition turn out when `COc1cc(C(=S)N2CCOCC2)cc(OC)c1OC(=O)c1cc([N+](=O)[O-])c(C)c([N+](=O)[O-])c1` was run?
The inhibition was 27.5% (inactive).

For `Cc1ccc(-n2nc3c(=O)n(C(C)C(=O)NCc4ccc5c(c4)OCO5)nc(C)c3c2C)cc1` (configuration not stated), which inhibition is on record?
Its inhibition is 3.2% (inactive).

`COc1ccc(C(=O)N(CCN2CCOCC2)CC(=O)NC2CCCC2)cc1OC` was tested. Which inhibition did it give?
Its inhibition is -1.7% (inactive).

Which inhibition does the source give for `CCN1C(=O)C(CC(=O)Nc2cc(C)ccc2C)SC1=Nc1ccc(S(N)(=O)=O)cc1` (configuration not stated) here?
Its inhibition is 13.6% (inactive).

How did the inhibition turn out when `Cc1cc([N+](=O)[O-])ccc1NCc1cccc([N+](=O)[O-])c1` was run?
Its inhibition is 29.2% (inactive).

With `CC(C)[C@H](NC(=O)OCc1ccccc1)C(=O)OCc1ccccc1` as the compound, how does the inhibition read?
Its inhibition is 5.8% (inactive).

Which inhibition does the source give for `COc1ccccc1C(CNC(=O)c1cccc(NS(=O)(=O)c2ccc(Br)cc2)c1)N(C)C` (configuration not stated) here?
Its inhibition is 0.9% (inactive).

How did the inhibition turn out when `O=S(=O)(c1ccc(-c2ccccc2)cc1)N1CCCC1` was run?
Its inhibition is 7.9% (inactive).

For `COc1cccc(N(CC(=O)NCCSc2ccccn2)S(C)(=O)=O)c1`, which inhibition is on record?
Its inhibition is 40.3% (active).

With `CN=C1SC(CC(=O)Nc2ccc(C(=O)O)cc2)C(=O)N1C` (configuration not stated) as the compound, how does the inhibition read?
The inhibition was 16.1% (inactive).

Which inhibition does the source give for `CCOC(=O)c1[nH]c(C)c(C(=O)OCC(=O)N2c3ccccc3CC2C)c1C` (configuration not stated) here?
Its inhibition is 31.3% (inactive).

`N#CC1(C#N)C(C(=O)C23CC4CC(CC(C4)C2)C3)C12CCOCC2` (configuration not stated) was tested. Which inhibition did it give?
Its inhibition is 2.5% (inactive).

`Nc1ncnc2c1ncn2[C@@H]1O[C@H](CNC(=O)[C@H](N)Cc2cccnc2)[C@@H](O)[C@H]1O` was tested. Which inhibition did it give?
Its inhibition is 6.7% (inactive).

How did the inhibition turn out when `CC1(C)C2CCC1(C)C(OC(=O)c1ccc(O)cc1)C2` (configuration not stated) was run?
Its inhibition is 40.5% (active).

Which inhibition does the source give for `Cc1nc2ccccc2n1C(=O)N1CCOCC1` here?
The inhibition was 11.5% (inactive).

`Cc1ccc(C(=O)N/N=C\c2cc(Br)c(Br)o2)cn1` was tested. Which inhibition did it give?
Its inhibition is 58.6% (active).

With `CC(=O)c1ccc(OCC(=O)N(C)C2CCS(=O)(=O)C2)cc1` (configuration not stated) as the compound, how does the inhibition read?
The inhibition was 18.3% (inactive).

With `COc1ccccc1CNC(=O)COC(=O)c1sc(C)nc1C` as the compound, how does the inhibition read?
The inhibition was 17.6% (inactive).

`Cc1ccc(NC(=O)CN(C)C(=O)c2cccc(S(=O)(=O)N3CCCC3)c2)cc1` was tested. Which inhibition did it give?
The inhibition was 18.7% (inactive).

`Cc1ccnc(N2CCN(C(=O)CSc3nc4ccccc4nc3N3CCCCC3)CC2)c1` was tested. Which inhibition did it give?
Its inhibition is -63.3% (inactive).

How did the inhibition turn out when `COc1ccc(N(CC(=O)Nc2ccc(C)cc2C)S(=O)(=O)c2ccccc2[N+](=O)[O-])c(OC)c1` was run?
The inhibition was 10.2% (inactive).

`CCOc1cc(NC(=O)Nc2ccccc2)c(OCC)cc1NC(=O)CC` was tested. Which inhibition did it give?
The inhibition was -0.4% (inactive).

For `COc1ccccc1C1SCCN1C(=O)c1ccc([N+](=O)[O-])cc1` (configuration not stated), which inhibition is on record?
Its inhibition is 8.4% (inactive).

Which inhibition does the source give for `CC[n+]1cc(C)ccc1/C=C/c1ccc(N(C)C)cc1` here?
Its inhibition is 18.1% (inactive).

For `O=C(O)c1cc(S(=O)(=O)Nc2ccc3cn[nH]c3c2)ccc1Br`, which inhibition is on record?
The inhibition was -90.8% (inactive).

How did the inhibition turn out when `O=C(CCC1CCCC1)N=C1SC2CS(=O)(=O)CC2N1Cc1ccccc1` (configuration not stated) was run?
Its inhibition is 8.9% (inactive).

For `COC(=O)c1ccc2c(=O)n(CCN3CCOCC3)c(SCC(=O)Nc3cccc(OC)c3)nc2c1`, which inhibition is on record?
The inhibition was 14.9% (inactive).

With `COc1ccc(OC)c(NC(=O)c2ccc3c(c2)CCN3S(C)(=O)=O)c1` as the compound, how does the inhibition read?
The inhibition was 3% (inactive).

`COc1ccc(S(=O)(=O)/N=C2\C=C(NS(=O)(=O)c3ccccc3)C(=O)c3ccccc32)cc1` was tested. Which inhibition did it give?
Its inhibition is 70% (active).

With `Cn1c2c(c(=O)n(C)c1=O)C(c1ccc(O)cc1)Nc1ccccc1O2` (configuration not stated) as the compound, how does the inhibition read?
Its inhibition is 23% (inactive).

How did the inhibition turn out when `COc1ccc2c(c1)N(C)/C(=C1/SC(=S)N(NC(C)=O)C1=O)S2` was run?
The inhibition was 1.5% (inactive).

How did the inhibition turn out when `O=C(NCCN1CCOCC1)C1CCN(S(=O)(=O)c2ccccc2)CC1` was run?
The inhibition was 18% (inactive).

`Cc1ccc(CNC(=O)C2(C(F)(F)F)C/C(=C\Cc3ccccc3)CCCO2)o1` (configuration not stated) was tested. Which inhibition did it give?
Its inhibition is 12.6% (inactive).
